PubChem BioAssay AID662 (National Center for Advancing Translational Sciences (NCATS), 2007)
Screen size: about 71,000 compounds; about 1,800 (2.5%) were called active. Roughly 26% stayed inconclusive and do not appear here. This excerpt belongs to a sample that is enriched for actives. Unmarked numbers belong to inactive results. Calls follow the shape of the dose curve; as a rule, active = well fitted activation curve with a large enough effect in the signal ratio, with a control signal flat (not every such curve was filed as active); inconclusive = small, poorly fitted or top-dose-only effect, or effect the other way, or a change in a side signal; inactive = flat fitted curve, though single readings scatter; the % refers to the signal ratio.

Assay: Cell signaling CRE-BLA (Fsk stim); as to activity change, negative = inhibition: % of control where 0% means no effect
Details: CHO CRE-bla reporter (cAMP response element driving beta-lactamase), forskolin EC10, beta-lactamase ratio; series mostly up to 38.2 µM; activity change, negative = inhibition: at the top concentration
Summary of the method: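 qHTS titration format; CRE-bla CHO reporter; stimulus EC10 NKH 477, a water-soluble forskolin. Read: CCF4 460/530 nm ratio. Potency expressed as AC50 for activators or inhibitors.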
Potency is read from the fitted curve at half-maximal effect.

SMILES	activity change, negative = inhibition	Potency
COC(=O)[C@@]1(Cc2ccc(F)cc2)[C@H]2c3cc(C(=O)N4CCCC4)n(Cc4ccc(OC(F)(F)F)cc4)c3C[C@H]2CN1C(=O)c1ccccc1	-8.28% (inactive)	
COC(=O)c1ccc(CSc2ccccc2C)o1	-26.7% (inactive)	
CCNc1ncc2ncc(=O)n(CCc3ccccc3)c2n1	-12.5% (inactive)	
CCOc1ccccc1Nc1nnc(SCC(=O)Nc2cc(C)on2)s1	-11.6% (inactive)	
CCOc1ccc2nc(SC(CC)C(=O)Nc3cc(C)on3)sc2c1 (stereo not given)	5.36% (inactive)	
COc1ccc(N2CCN(C(=O)CSc3ncnc4c3cnn4-c3ccc(OC)cc3)CC2)cc1	-2.74% (inactive)	
CS(=O)(=O)N1CCN(C(=O)Cc2ccccc2)CC1	2.13% (inactive)	
CSc1ccc(-c2c(C#N)c(N)nc3c2c(C)nn3-c2ccccc2)cc1		10 µM (active)
O=C(Cn1cnc2c(cnn2-c2ccc(F)cc2)c1=O)NCCc1ccccc1	-4.15% (inactive)	
COCCn1c(=O)c(-c2cccs2)nc2cncnc21		12.6 µM (active)
Cc1cccc(Br)c1	-6.01% (inactive)	
COC(=O)C1=C(C)NC2=C(C(=O)c3ccccc32)C1c1ccc(-c2ccc(C(=O)O)cc2)o1 (stereo not given)		0.398 µM (active)
COC(=O)C1=C(C)NC(=O)NC1/C=C/c1ccccc1 (stereo not given)	-5.12% (inactive)	
COCCn1c(C)cc(C(=O)CSc2ncnc3sc4c(c23)CCC4)c1C	8.37% (inactive)	
COc1ccc(-c2nn3c(-c4ccccc4)nnc3s2)cc1OC		3.16 µM (active)
CCOC(=O)N1CCN(C(=O)c2cc3c(-c4ccc(Cl)cc4)nn(C)c3s2)CC1	5.94% (inactive)	
CCC1(C)N(O)C(C)(C)C(c2ccc(OC)cc2)=[N+]1[O-] (stereo not given)	1.03% (inactive)	
O=C(Nc1ccccc1N1CCCCC1)c1cccc(F)c1		12.6 µM (active)
COc1ccc(OC)c(NC(=O)CSc2nc(N)c(-c3ccccc3)c(=O)[nH]2)c1		12.6 µM (active)
O=P(O)(CN1CCCCC1)CN1CCCCC1	-2.2% (inactive)	

SMILES	activity change, negative = inhibition	Potency
C=CCn1c(CC(=O)Nc2cccc(OC)c2)nnc1SCC(=O)NC1CCCCC1	-2.75% (inactive)	
CC1CN(Cc2nc3c(c(=O)n(C)c(=O)n3C)n2Cc2cccc(Cl)c2)CC(C)O1 (stereo not given)	8.04% (inactive)	
Cc1cccc(C(=O)O)c1[N+](=O)[O-]	-4.85% (inactive)	
COc1ccc(S(=O)(=O)N2CCC(C(=O)N3CCOCC3)CC2)cc1OC	0.418% (inactive)	
CCc1c(O)nc(SCC(=O)N2CCCCC2)n(-c2ccccc2C)c1=O	3.32% (inactive)	
Cc1cnc(CNc2ncncc2-c2ccccc2Cl)cn1	6.66% (inactive)	
Oc1ccc2nc(Cc3ccccc3)[nH]c2c1	-6.98% (inactive)	
Cc1cccc(-n2nc3c(c2NC(=O)c2ccc(Br)o2)CSC3)c1C	-9.63% (inactive)	
CCn1c(SCC(=O)Nc2cc(C)ccc2C)nnc1-c1cnccn1		3.16 µM (active)
CCOC(=O)C1CCc2nc3ccccc3c(=O)n21 (stereo not given)	1.43% (inactive)	
O=C(Nc1ccc(-c2nnc(-c3ccccc3)o2)cc1)c1ccc(Br)o1	-0.431% (inactive)	
Cc1nc(SC(C)C)[nH]c(=O)c1Cc1ccccc1	26.6% (inactive)	
COc1c(C)cccc1C(=O)Nc1cc(Cl)ccc1N1CCOCC1	8.77% (inactive)	
Cn1c(NC(=O)c2ccc3c(c2)OCO3)cc(=O)n(C)c1=O	-10.7% (inactive)	
Cc1cc(C)nc(-n2nc(C)cc2NC(=O)c2ccc(Br)o2)n1		1.26 µM (active)
NC(=O)c1ccccc1NC(=O)c1ccccc1F	5.08% (inactive)	
CC(=O)Nc1nc(C)c(Cc2ccccc2)c(=O)[nH]1	6.88% (inactive)	
CCCCC/C=C/C=C/C=O	-1.75% (inactive)	
CCCCCCOC(=O)NCC(O)c1ccccc1 (stereo not given)	0.923% (inactive)	
COC(=O)[C@@]1(Cc2ccc(OC)cc2)[C@H]2c3cc(C(=O)N4CCCC4)n(Cc4ccc(OC(F)(F)F)cc4)c3C[C@H]2CN1C(=O)c1ccccc1	-3.5% (inactive)	

SMILES	activity change, negative = inhibition	Potency
CCCn1c(-c2ccc(F)cc2)nc2c(NC3CCN(Cc4ccccc4)C3)nc(C)nc21 (stereo not given)	10.1% (inactive)	
COc1ccc(CNc2ncncc2-c2ccccc2OC)c(OC)c1	11.5% (inactive)	
CCc1nc(Nc2ccc3nccnc3c2)c2oc3ccccc3c2n1		0.794 µM (active)
Cc1nc(SCC(=O)Nc2cc(C)on2)c2c3c(sc2n1)CCCC3		2.51 µM (active)
Cc1ccc(C(=O)OCC(=O)NCc2ccc3c(c2)OCO3)s1	-8.63% (inactive)	
Cc1cc(NC(=O)Cn2nc(C(F)(F)F)c3c2CCCC3)no1	-5.04% (inactive)	
O=C(CN1C(=O)C2C3C=CC(C3)C2C1=O)NCC1COc2ccccc2O1 (stereo not given)	-0.372% (inactive)	
CCOC(=O)c1sc(=S)n(-c2cccc(OC)c2)c1N	-1.32% (inactive)	
CC1=NC2(CCCc3c2no[n+]3[O-])N(O)C1(C)C (stereo not given)	8.65% [at 7.6 µM]	
COc1ccc(NC(=O)CSc2nnc(-c3cccs3)n2Cc2ccco2)cc1OC	5.96% (inactive)	
Cc1cc(C(=O)O)ccc1[N+](=O)[O-]	-16.5% (inactive)	
COc1ccccc1CCn1c(=O)c(-c2cn(C)c3ccccc23)nc2cncnc21		0.398 µM (active)
COc1ccc(Oc2ncc3nc(-c4ccc(F)cc4)c(=O)n(C)c3n2)cc1	-0.0632% (inactive)	
O=C(NCc1ccc(Cl)c(Cl)c1)c1cccnc1	-25.4% [at 7.6 µM]	
COC(=O)c1ccc(Oc2nc(Nc3ccc(F)cc3)nc(N3CCCC3)n2)cc1		3.16 µM (active)
COC(=O)c1c(NC(=O)CSc2nncs2)sc2c1CCCCC2		6.31 µM (active)
N=c1c2c3c(sc2ncn1N)CCCCC3	-0.591% (inactive)	
C=CC(=C)CCC=C(C)C	1.32% (inactive)	
CCOC(=O)c1cc2ccccc2nc1C	11.4% (inactive)	
CN1CCN(c2cc(=O)n(-c3ccc(Cl)cc3)c(=O)[nH]2)CC1	-6.94% (inactive)	
